Consider three molecules from PubChem BioAssay (NCATS).

Some of the results follow. Records with an inconclusive call do not appear. Values without a mark were called inactive. Calls of active or inactive are those of the source. Calls follow the shape of the dose curve; as a rule, active = well fitted inhibition curve with a large enough effect; inconclusive = small, poorly fitted or top-dose-only effect; inactive = flat fitted curve, though single readings scatter.

Experiment [1] addresses Fructose-bisphosphate aldolase A (Oryctolagus cuniculus) (UniProt P00883). The experiment is described as follows: qHTS Assay for Inhibitors of Fructose-1,6-bisphosphate Aldolase from Giardia Lamblia: Rabbit FBPA Selectivity (AID 2794). Also: nearly all actives have a fitted effect of over 60% in size. In short, it runs like this: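 To triage Class I aldolase inhibitors, rabbit FBPA activity is followed through a glyceraldehyde-3-phosphate-linked enzyme cascade feeding AmpLite Red. Compounds (up to 57.5 uM final) sit 10 min with coupling enzymes before substrate; fluorescence is read 20 min later.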
On the technique in general: Quantitative high-throughput screening tests each substance at several concentrations.

Experiment [2] can be described thus: qHTS Assay for Inhibitors of Fructose-1,6-bisphosphate Aldolase from Giardia Lamblia: Coupling assay counterscreen confirmation (AID 2795). Also: nearly all actives have a fitted effect of over 55% in size. Put shortly: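 Counterscreen, no aldolase: coupling enzyme reagent + cpd (up to 57.5 uM final), 10 min RT; add substrate + coupling system + AmpLite Red, 20 min RT; fluorescence ex 525/em 598 nm.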

Sequence of Fructose-bisphosphate aldolase A (Oryctolagus cuniculus) (P00883 whole entry, looked up): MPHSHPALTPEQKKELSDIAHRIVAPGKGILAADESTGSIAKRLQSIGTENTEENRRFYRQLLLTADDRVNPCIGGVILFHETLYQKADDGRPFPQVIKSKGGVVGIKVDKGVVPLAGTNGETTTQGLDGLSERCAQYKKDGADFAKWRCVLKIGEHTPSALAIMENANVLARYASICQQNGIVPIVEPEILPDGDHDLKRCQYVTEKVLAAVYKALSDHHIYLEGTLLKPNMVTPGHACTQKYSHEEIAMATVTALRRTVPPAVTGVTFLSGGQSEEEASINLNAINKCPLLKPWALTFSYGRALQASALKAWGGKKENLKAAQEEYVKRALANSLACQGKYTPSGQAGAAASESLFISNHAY

With `CSc1n[nH]c(=S)n1N`, the outcome in experiment [1] was inactive. As to `COCCN(C(=S)Nc1ccccc1OC)C1CCN(C(C)C)CC1`, in experiment [2], the result was inactive. For `O=C(Nc1nnc(-c2ccco2)o1)c1ccc(S(=O)(=O)N2CCOCC2)cc1`, the molecule was classed as inactive in experiment [2].
